Screening data from PubChem BioAssay.
Sampled rows, rich in hits. Any-hit rate of the full collection: about 4.1%.
ALR inh = blocks human ALR sulfhydryl oxidase activity | P55789 | purified ALR, DTT oxidation, H2O2 HRP-luminol luminescence | inhibition, % (concentration not given with the values) | actives 3.8% (n = 290,000);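 active = mean replicate inhibition above about 79%, with every replicate also reaching it, limit read from the data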
Target sequence (P55789 whole entry, looked up): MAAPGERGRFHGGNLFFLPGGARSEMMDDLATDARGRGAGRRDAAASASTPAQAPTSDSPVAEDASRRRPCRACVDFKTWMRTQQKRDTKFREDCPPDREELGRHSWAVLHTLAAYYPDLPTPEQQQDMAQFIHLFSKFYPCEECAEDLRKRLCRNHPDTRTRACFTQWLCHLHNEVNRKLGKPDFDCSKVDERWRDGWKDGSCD
CASP6 VEID inh = inhibitors of human caspase-6 | AID 686996 | purified caspase-6, Z-VEID-R110 cleavage fluorescence | actives 0.53% (n = 350,000) | P55212 | inhibition, % at 12.5 µM;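 active = mean inhibition across replicates at least about 35%, with every replicate also reaching that limit, limit read from the data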
Target sequence (P55212 24-179 limits assumed): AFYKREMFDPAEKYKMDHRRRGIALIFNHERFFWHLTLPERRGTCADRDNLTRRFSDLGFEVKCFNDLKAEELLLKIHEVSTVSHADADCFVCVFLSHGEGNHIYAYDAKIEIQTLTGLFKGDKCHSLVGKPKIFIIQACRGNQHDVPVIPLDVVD
Target sequence (P55212 194-293 limits assumed): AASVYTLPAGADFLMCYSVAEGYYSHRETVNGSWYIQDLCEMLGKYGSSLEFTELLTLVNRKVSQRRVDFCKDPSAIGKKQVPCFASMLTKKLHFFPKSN
NSD2 inh = blocks human histone methyltransferase NSD2 | actives 0.54% (n = 310,000) | inhibition, % at 12.5 µM | O96028 | NSD2 peptide methylation, AlphaScreen, 120 min; in the data active = inhibition above about 50%
PglD DTNB = PglD (C. jejuni) enzyme inhibition | inhibition, % at 12.5 µM | purified PglD enzyme, DTNB colorimetric CoA detection | actives 0.098% (n = 360,000); in the data active = inhibition above about 16%, passing the limit was not always enough
Env fusion inh = inhibitors of HIV Env-mediated cell fusion. actives 1.1% (n = 360,000). HeLa-JRFL Env/CEM21 cell fusion, luciferase. inhibition, % at 12.3 µM. AID 651610;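 active = mean replicate inhibition score of at least 50 and every replicate individually at or above 50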
F508del corr = CFTR F508del correction in bronchial cells; CFBE cells, YFP halide quenching; stimulated with forskolin plus potentiator P3; % fluorescence drop versus neutral controls; activity (quench increase), % at 7.58 µM; actives 0.36% (n = 350,000); AID 720511;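 active = mean added fluorescence quench of at least 8% versus neutral control, with both replicates also reaching 8%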;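 also: cells transiently co-express mutant CFTR-F508del with the halide-sensitive YFP; corrector assay measuring rescue of mutant channel to the surface after 24 h compound exposure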
Of the large screens only hits and unclear results are named; the others gave an inactive call; ! = not confirmed by another sample; [ ] = remark or other dose.

C[C@@H](NC(=O)[C@@H]1[C@@H](CO)[C@@H]2Cn3c(cccc3=O)[C@@H]2N1CC1CC1)c1ccccc1	none (no result: ALR inh, NSD2 inh, Env fusion inh)
Clc1c2c(nc3ccccc13)CCC2	none
NS(=O)(=O)c1ccc(N=Nc2c[nH]c(=O)c(O)c2)cc1	ALR inh 89.5, CASP6 VEID inh 88.7
COc1ccc(OC)c(NC(=O)Nc2c(O)ccc3ccccc23)c1	none
CO[C@@H]1CN(C)C(=O)c2ccc(NC(C)=O)cc2OC[C@@H](C)N(Cc2cncnc2)C[C@@H]1C	Env fusion inh 57[16.7 µM] (no result: ALR inh, CASP6 VEID inh, NSD2 inh)
Cn1c(=O)c2c(nc3n2CC(O)CN3c2ccc(O)cc2)n(C)c1=O (configuration not stated)	ALR inh 99
C[C@@H](NC(=O)C[C@@H]1C[C@H]2c3cc(NC(=O)CN(C)C)ccc3O[C@H]2[C@@H](CO)O1)c1ccccc1	none (no result: ALR inh, NSD2 inh)
O=C(O)CCN1C(=O)/C(=C/c2ccc(-c3nc4ccccc4s3)o2)SC1=S	none (no result: CASP6 VEID inh, Env fusion inh, F508del corr)
Cc1ccc2c(c1)c1c(n2C)C(C(N)=O)CCC1 (configuration not stated)	none (no result: CASP6 VEID inh, F508del corr)
Nc1ccc(/C=C/C(=O)c2ccco2)cc1	ALR inh 99 (no result: PglD DTNB, F508del corr)
C[C@@H]1CN([C@@H](C)CO)C(=O)c2cc(NC(=O)Cc3ccccc3)ccc2O[C@@H](C)CCCCO[C@H]1CN(C)S(=O)(=O)c1ccccc1	none (no result: ALR inh, NSD2 inh)
C=CCn1c(SCC(=O)Nc2sccc2C(N)=O)nc2sc(C)c(C)c2c1=O	Env fusion inh 57.8 (no result: CASP6 VEID inh, NSD2 inh, F508del corr)
C#CC(=O)N(c1ccc(OC)cc1OC)C(C(=O)NC1CCCC1)c1cccs1 (configuration not stated)	Env fusion inh 109.0 (no result: PglD DTNB)
CC(C)C(=O)Nc1ccc2c(c1)C(=O)N(C)[C@@H]1CC[C@@H](CC(=O)Nc3ccccc3)O[C@@H]1CO2	none (no result: ALR inh, NSD2 inh, PglD DTNB, Env fusion inh)
COc1ccc(N2CCN(C(=O)NC3CCCCC3)CC2)cc1	ALR inh 81 (no result: CASP6 VEID inh, Env fusion inh, F508del corr)
O=C(Nc1ccccc1)N1C[C@@H]2[C@H](c3ccccc31)[C@H](CO)N2C(=O)c1ccncc1	none (no result: ALR inh, NSD2 inh, Env fusion inh)
COc1ccc(C(=O)NC(C(=O)N2CCN(c3ccccc3O)CC2)C(C)C)cc1 (configuration not stated)	none
O=C(COC(=O)c1cccc(S(=O)(=O)N2CCOCC2)c1)NCc1ccccc1	Env fusion inh 68.1 (no result: PglD DTNB)
O=C(CC1CCCC1)N1CCCC(Nc2cccc(F)c2)C1 (configuration not stated)	ALR inh 92.2
COC(=O)C[C@@H]1C[C@H]2c3cc(NC(=O)Nc4ccc(C(F)(F)F)cc4)ccc3O[C@H]2[C@@H](CO)O1	none (no result: ALR inh, NSD2 inh)
CN(Cc1ccco1)S(=O)(=O)c1nnc(NC(=O)c2cccc(Cl)c2)s1	ALR inh 96
COc1ccc(S(=O)(=O)Nc2ccc3c(c2)C(=O)N([C@H](C)CO)C[C@@H](C)[C@@H](CN(C)Cc2ccc(C(F)(F)F)cc2)OCCCC[C@@H](C)O3)cc1	Env fusion inh 55[16.7 µM] (no result: ALR inh, NSD2 inh)
COC(=O)[C@@]1(C)[C@H]2C(=O)N(Cc3ccccc3)C(=O)[C@H]2[C@H]2CN=C(SCc3ccc(C#N)cc3)N21	Env fusion inh 75 (no result: ALR inh, NSD2 inh)
O=C(CSc1nnc(SCc2ccc(Cl)cc2)s1)N/N=C/c1ccc(Cl)cc1Cl	none (no result: PglD DTNB)
C[C@@H]1CN([C@@H](C)CO)C(=O)Cc2cc(NS(=O)(=O)c3cn(C)cn3)ccc2O[C@H]1CN(C)Cc1ccc(C(F)(F)F)cc1	none (no result: ALR inh, NSD2 inh)
COc1cccc(S(=O)(=O)Nc2ccc3c(c2)[C@@H]2C[C@H](CC(=O)NCc4cccc(F)c4)O[C@@H](CO)[C@@H]2O3)c1	none (no result: ALR inh, NSD2 inh)
CC(=O)N1CC2(C1)[C@H](c1ccccc1)[C@H](CO)N2Cc1ccccc1F	none (no result: ALR inh, CASP6 VEID inh, NSD2 inh, PglD DTNB, Env fusion inh)
C[C@H](CO)N1C[C@H](C)[C@H](CN(C)S(=O)(=O)c2ccc(Cl)cc2)Oc2ccc(NC(=O)C3CC3)cc2CC1=O	none (no result: ALR inh, NSD2 inh, Env fusion inh)
COc1cccc(S(=O)(=O)N[C@H]2CC[C@@H](CC(=O)NCc3ccccc3)O[C@@H]2CO)c1	none (no result: ALR inh, NSD2 inh)
Cc1ccc(C(=O)Nc2ccccc2N2CCCCC2)cc1	none (no result: ALR inh)
CC1(C)CC(=O)C2=C(C1)Oc1ncn(Cc3ccco3)c(=N)c1C2c1ccccc1 (configuration not stated)	none (no result: CASP6 VEID inh, Env fusion inh, F508del corr)
COc1ccc(/C=N/NC(=O)CC(=O)NCCc2ccccc2)cc1OC	none (no result: CASP6 VEID inh, F508del corr)
O=C(/C=C/c1cc(Br)ccc1O)c1ccco1	ALR inh 97 (no result: NSD2 inh)
O=C(Nc1cc(F)ccc1F)N1C[C@H]2[C@@H](c3ccccc31)[C@@H](CO)N2Cc1cccnc1	none (no result: ALR inh, NSD2 inh, Env fusion inh)
COc1cc(/C=C/C(=O)Nc2nnc(CC(C)(C)C)s2)cc(OC)c1OC	none
CC1(C)Cc2c(sc3nc(SCC(=O)NCc4ccco4)n(-c4ccccc4)c(=O)c23)CS1	none (no result: CASP6 VEID inh, PglD DTNB, Env fusion inh, F508del corr)
COc1ccc(-c2nc(CS(=O)CC(=O)NCc3ccc(Cl)cc3)c(C)o2)cc1OC (configuration not stated)	ALR inh 99
Cc1ccc(S(=O)(=O)NCCNC(=O)c2cc(OCC(F)(F)F)ccc2OCC(F)(F)F)cc1	Env fusion inh 96 (no result: CASP6 VEID inh, NSD2 inh, F508del corr)
S=C(NCc1ccco1)NCC1CCCO1 (configuration not stated)	F508del corr 10.6
O=C(Nc1nc2c(s1)CCCC2)c1ccc2ncsc2c1	none (no result: NSD2 inh)
Cc1ccc2c(c1)C1C=CCC1C(C(=O)O)N2 (configuration not stated)	none (no result: CASP6 VEID inh, NSD2 inh, PglD DTNB, Env fusion inh, F508del corr)
Cc1ccc(-n2c(SCC(=O)N3CC(=O)Nc4ccccc43)nc3ccccc3c2=O)cc1	ALR inh 98 (no result: PglD DTNB, F508del corr)
CN(CC(=O)NCc1ccccc1Cl)S(=O)(=O)c1ccc2c(c1)n(C)c(=O)c(=O)n2C	none
O=C1C(Nc2ccccc2)=C2CCCC=C2N1c1ccccc1	ALR inh 102 (no result: PglD DTNB)
O=C(CC1CCCC1)N1CCN(S(=O)(=O)c2ccc(F)cc2)CC1	none
COc1ccc(/C=N\NC(=O)C2COc3ccccc3O2)cc1O (configuration not stated)	ALR inh 99 (no result: PglD DTNB)
COc1ccc2c3c([nH]c2c1)[C@H](CO)NCC31CCN(C(=O)Cc2ccccc2)CC1	none (no result: ALR inh, CASP6 VEID inh, NSD2 inh, PglD DTNB, Env fusion inh)
O=C1N(c2ccccc2)C[C@@H]2C[C@@H](c3cc4ccccc4o3)N3CCC[C@@]123	Env fusion inh 76 (no result: ALR inh, CASP6 VEID inh, PglD DTNB)
COc1ccc(S(=O)(=O)N(C)C[C@@H]2Oc3ccc(NC(=O)C4CCCCC4)cc3CC(=O)N([C@H](C)CO)C[C@@H]2C)cc1	Env fusion inh 74[16.7 µM] (no result: ALR inh, NSD2 inh)
COc1cc(C2C3=C(CCCC3=O)Nc3[nH]n(-c4ccccc4)c(=O)c32)ccc1O (configuration not stated)	ALR inh 99.9 (no result: CASP6 VEID inh, F508del corr)
CCOC(=O)C1=C(C(=O)OCC)C2N(Cc3ccc(C(F)(F)F)cc3)c3ccccc3[C@@]23C[C@@H](C(=O)OC)N(S(=O)(=O)c2cccs2)C3=N1 (some centres not stated)	Env fusion inh inconclusive (no result: ALR inh, NSD2 inh, PglD DTNB)
CN1[C@@H]2Cn3c(ccc(-c4ccc(F)cc4)c3=O)[C@H]1[C@@H](C(=O)Nc1nccs1)[C@@H]2CO	none (no result: ALR inh, NSD2 inh, Env fusion inh)
